# Results taken from PubChem BioAssay AID588334 (Broad Institute, 2011).
# The campaign covered roughly 300,000 compounds. About 2,300 (0.77%) were called active. Shown is part of a subset that was picked to be rich in actives. Unmarked numbers belong to inactive results.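 Rule for the calls: active = mean activation of at least 80% with every replicate also reaching 80%; inconclusive = mean reaches 80% but some replicate falls short; inactive = the rest.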 Where a SMILES comes first, the peptide text is derived from it. [ ]: non-standard residue; d: D form. ξ: configuration not given here. Ac5c = NC1(C(=O)O)CCCC1; ξS = NC(CO)C(=O)O
# Assay: activators of MITF-driven TRPM1 promoter reporter, primary screen, cell-based, SK-MEL-5, luciferase, single point (AID 588334);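 note: 0% = neutral control wells and 100% = parthenolide positive control wells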
# Details: SK-MEL-5 TRPM1-promoter luciferase, 24 h; at 12.5 µM; hits give high values; % of positive control, neutral wells = 0
row,Compound,activation
1,NS(=O)(=O)c1ccc(CCNC(=O)c2ccc(Cl)c(S(=O)(=O)N3CCCCCC3)c2)cc1,-34.2%
2,O=C(COC(=O)c1ccco1)NCc1ccc(Cl)cc1,-14.2%
3,O=c1[nH]c2c(c(=O)n1-c1ccccc1)CCO2,1.65%
4,CC(C)(C)OC(=O)C[C@@H]1C/C=C\C[C@@H](CC(=O)N(CCO)Cc2ccccc2)C(=O)N[C@H](Cc2ccccc2)COC1=O,8.13%
5,O=C1C[C@@H]2c3c(cccc3CN1Cc1ccccc1)C[C@@H](O)[C@H]2O,8.46%
6,O=C(NCCC1=CCCCC1)c1ccc(Cl)c([N+](=O)[O-])c1,31.3%
7,COc1ccc(/C=N/NC(=O)Nc2ccc3nsnc3c2)c(OC)c1,4.9%
8,COc1ccc2c(c1)CCc1c(C(=O)N3CCc4ccccc4C3)noc1-2,18.4%
9,COc1ccc(-c2noc(CCC(=O)N3CCN(c4cccc(C)c4)CC3)n2)cc1,0.066%
10,Cc1cc(/C=C2/SC(=O)N(CC(=O)OC(C)C)C2=O)c(C)n1C,97.9% (active)
11,O=C(Nc1ccc(Cl)cn1)c1ccc2c(c1)OCCO2,5.88%
12,NC(=O)C1CCN(C(=O)c2cc(S(=O)(=O)N3CCN(c4ccccc4)CC3)ccc2Cl)CC1,-3.4%
13,O=C(CSCc1ccccc1)N1CCc2ccccc21,95% (active)
14,CCCCOc1ccc(-c2nnc(-c3ccco3)o2)cc1,30.3%
15,CCCNC(=O)c1c(Cl)cnn1-c1ccc(C)cc1,69.7%
16,CSCCC(NS(=O)(=O)c1ccc(C)cc1)C(=O)N(C)CC(=O)Nc1ccccc1Br (stereo not drawn),-13.8%
17,CN(C(=O)c1cccc(NC(=O)Cc2cccc(NC(=O)C3CCCN(C(=O)C4CC4)C3)c2)c1)C1CCC1 (stereo not drawn),-0.0755%
18,C[C@H](CO)N1C[C@H](C)[C@H](CN(C)CC2CC2)Oc2ccc(NC(=O)CCN3CCOCC3)cc2C1=O,4.29%
19,CC(C)CNC(=O)c1cc(-c2ccc(Br)cc2)on1,124% (active)
20,CC(C)(C)OC(=O)N1CCC(C(=O)Nc2cccc(C(=O)NCCc3ccccc3)c2)CC1,0.242%

row,Compound,activation
1,COc1ccc([C@H]2CC(=O)C=C(c3ccc(C)cc3)C2)cc1,18.7%
2,Cc1cccc(NC(=O)COc2ccc(Br)cc2C)n1,198% (active)
3,Cc1ccoc1C(=O)Nc1cccc(Oc2ccccc2)c1,87% (active)
4,COc1ccc(-c2csc(-c3cccs3)n2)cc1OC,56.3%
5,O=C(NCc1ccc2c(c1)OCO2)c1ccc(Cl)s1,9.51%
6,O=C(Nc1cccc(S(=O)(=O)N2CCCCC2)c1)c1cncc(Br)c1,-5.18%
7,C=CCn1c(=O)n(C)c2c(=O)n(C)c(=O)n(C)c21,-2.68%
8,COc1cccc(/C=N/Nc2ccc(Cl)nn2)c1,93.6% (active)
9,Cc1cc(OCc2cc(C(=O)NCc3cc(C(C)C)no3)no2)cc(C)c1Cl,84.2% (active)
10,CCCCN(C(=O)CSCc1ccc(C)cc1)c1c(N)n(Cc2ccccc2)c(=O)[nH]c1=O,15.5%
11,O=C(C[C@H]1C[C@H](C(=O)N2CCOCC2)[C@@]2(CCC3CCCC3)c3[nH]c4ccc(Cl)cc4c3CCN2C1=O)NCc1ccco1,-16.1%
12,CC(=O)N1CCc2ccc(N)cc21,-5.2%
13,CC1(C)C[C@H]2C3=CCC4[C@@]5(C)CC[C@H](O)[C@](C)(CO)C5CC[C@@]4(C)[C@]3(C)C[C@@H](O)[C@@]2(CO)[C@@H](O)[C@@H]1O (stereo partly drawn),-11.2%
14,Cc1noc(C)c1CCC(=O)N1CCCC(CO)(Cc2ccccc2)C1 (stereo not drawn),67.5%
15,O=C(COC(=O)c1ccc2c(c1)OCCO2)NCc1ccccc1Cl,4.3%
16,S=C(c1ccc(-c2ccccc2)o1)N1CCCCC1,99.8% (active)
17,O=C(Nc1ccc(S(=O)(=O)N2CCOCC2)cc1)C1CCN(S(=O)(=O)c2ccc(Cl)cc2)CC1,-12.4%
18,Cc1nc2cc(NC(=O)NCc3ccccc3)ccc2o1,14.2%
19,CCOC(=O)C(C)n1cnc2sc(C)c(C)c2c1=O (stereo not drawn),2.04%
20,CCCCc1ccc(NC(=S)N2CCCC(CO)C2)cc1 (stereo not drawn),105% (active)

row,Compound,activation
1,CCCCNC1(C#N)CCN(Cc2ccccc2)CC1,0.419%
2,CSc1ccccc1NC(=O)c1cc(Cl)sc1Cl,3.8%
3,COC[C@@H]1NS(=O)(=O)c2ccc(Br)cc2O[C@H]1c1ccccc1,7.36%
4,COc1ccc(NC(=O)Nc2cccc3cccnc23)cc1,40.1%
5,COc1cc(O)c2c(=O)c3c(O)c(O)ccc3oc2c1OC,2.79%
6,CCOC(=O)C(CO)NC(=O)C1(NC(C)=O)CCCC1 (stereo not drawn) (Ac-[Ac5c]-[ξS]-OEt),14.3%
7,COc1ccc(-c2nnc3ccc(SCc4ccccc4)nn23)cc1,-5.03%
8,O=C(Nc1ccc2ccccc2c1[N+](=O)[O-])c1ccccc1,37.5%
9,CCCCN1CC(COc2ccccc2)Oc2cccc(F)c2S1(=O)=O (stereo not drawn),-2.06%
10,CC(C)Cc1cc(C(=O)Nc2cc(Br)ccc2O)no1,42.2%
11,O=C(Nc1cccc(F)c1)NC1CCCc2ccccc21 (stereo not drawn),11.6%
12,O=C(NCCSc1ccccc1)c1ccco1,61.4%
13,COc1ccc(CN2CCN(C(=O)c3cc(C4CC4)nn3-c3ccccc3)CC2)cc1F,-1.05%
14,COC(=O)Cc1c(C)c2ccc(OCC(=O)NCc3ccc4c(c3)OCO4)cc2oc1=O,-3.93%
15,S=C(NCc1ccc(Cl)cc1)NC1CCCCC1,-7.01%
16,Cc1ccccc1CC1(CO)CCCN(C(=O)c2cc(-c3ccccc3)no2)C1 (stereo not drawn),6.1%
17,COC(=O)c1ccc(Nc2ncnc3sccc23)cc1,93.3% (active)
18,CC1CN(Cc2ccccc2)C(=S)NC1=O (stereo not drawn),3.25%
